# Measured values: PMC7862700, “An all-to-all approach to the identification of sequence-specific readers for epigenetic DNA modifications on cytosine”
# Tests used:
# Assay in all cases: DAPPL (digital affinity profiling via proximity ligation, sequencing); 10 mM Tris-HCl pH 7.5, 50 mM NaCl, 1 mM DTT, 4% glycerol, room temperature, 30 min; GST-TFs on glutathione beads, 16-mer random dsDNA library, 0.1% formaldehyde crosslink after washing; high values mean tight binding
# Conditions in all cases: protein: recombinant; tags: N-terminal GST; dsDNA, one strand shown
# ETV1 = ETV1 (Homo sapiens, UniProt P50549 1-477)
# How it was run: (§1)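 Human transcription factors were made in yeast as GST fusions, captured on glutathione beads and barcoded with DNA. With a tag-only sample included, the pool was incubated with 200 nmole of a random double-stranded 16-mer DNA library in Tris/NaCl/DTT/glycerol buffer at room temperature for 30 min, then crosslinked with 0.1% formaldehyde after washing, ligated by proximity, amplified and sequenced. For binding signal, each hexamer's read frequency for a factor is divided by its frequency for the tag-only sample.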
# ERF = target: T1, ERF (Homo sapiens, UniProt P50548 1-548)
# T1 sequence: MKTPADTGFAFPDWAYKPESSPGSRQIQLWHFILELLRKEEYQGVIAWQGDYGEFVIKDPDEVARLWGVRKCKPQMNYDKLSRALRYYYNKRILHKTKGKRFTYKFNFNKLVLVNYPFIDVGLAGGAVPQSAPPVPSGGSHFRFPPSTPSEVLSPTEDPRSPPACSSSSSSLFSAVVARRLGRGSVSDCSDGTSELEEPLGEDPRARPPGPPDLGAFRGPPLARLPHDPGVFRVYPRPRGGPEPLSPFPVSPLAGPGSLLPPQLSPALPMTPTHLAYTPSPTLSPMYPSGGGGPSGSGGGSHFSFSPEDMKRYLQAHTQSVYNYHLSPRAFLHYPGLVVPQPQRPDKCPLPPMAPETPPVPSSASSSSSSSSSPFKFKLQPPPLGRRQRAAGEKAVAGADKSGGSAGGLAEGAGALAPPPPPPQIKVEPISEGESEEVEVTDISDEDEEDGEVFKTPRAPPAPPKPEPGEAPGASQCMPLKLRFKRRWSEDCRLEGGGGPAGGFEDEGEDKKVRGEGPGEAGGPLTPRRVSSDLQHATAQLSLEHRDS
# How it was run: as §1
# ETV3L = target: T2, ETV3L (Homo sapiens, UniProt Q6ZN32 1-361)
# T2 sequence: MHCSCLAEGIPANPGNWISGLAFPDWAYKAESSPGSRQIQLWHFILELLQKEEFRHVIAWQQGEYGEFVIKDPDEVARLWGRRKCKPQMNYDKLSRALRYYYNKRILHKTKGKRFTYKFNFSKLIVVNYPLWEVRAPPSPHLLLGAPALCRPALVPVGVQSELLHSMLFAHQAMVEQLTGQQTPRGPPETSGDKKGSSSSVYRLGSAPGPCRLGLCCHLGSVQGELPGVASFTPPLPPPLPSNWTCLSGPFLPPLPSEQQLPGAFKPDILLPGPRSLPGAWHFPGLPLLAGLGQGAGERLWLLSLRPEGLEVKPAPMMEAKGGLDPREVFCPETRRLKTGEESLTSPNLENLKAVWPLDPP
# How it was run: as §1
# ETS2 = target: T3, ETS2 (Homo sapiens, UniProt P15036 1-469)
# T3 sequence: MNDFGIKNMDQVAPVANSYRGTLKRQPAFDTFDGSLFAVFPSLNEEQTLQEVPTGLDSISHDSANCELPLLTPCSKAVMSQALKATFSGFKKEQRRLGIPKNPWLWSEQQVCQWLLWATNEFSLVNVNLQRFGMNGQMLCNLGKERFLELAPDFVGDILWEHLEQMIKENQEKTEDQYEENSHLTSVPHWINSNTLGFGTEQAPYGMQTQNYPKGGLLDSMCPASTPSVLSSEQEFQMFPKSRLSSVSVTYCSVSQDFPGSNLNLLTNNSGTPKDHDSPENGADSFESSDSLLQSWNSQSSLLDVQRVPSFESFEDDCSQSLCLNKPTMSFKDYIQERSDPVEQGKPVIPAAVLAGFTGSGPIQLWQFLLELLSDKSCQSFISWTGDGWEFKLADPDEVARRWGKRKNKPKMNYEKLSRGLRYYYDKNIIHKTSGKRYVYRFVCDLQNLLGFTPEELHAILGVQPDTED
# How it was run: as §1
# SPDEF = target: T4, SPDEF (Homo sapiens, UniProt O95238 1-335)
# T4 sequence: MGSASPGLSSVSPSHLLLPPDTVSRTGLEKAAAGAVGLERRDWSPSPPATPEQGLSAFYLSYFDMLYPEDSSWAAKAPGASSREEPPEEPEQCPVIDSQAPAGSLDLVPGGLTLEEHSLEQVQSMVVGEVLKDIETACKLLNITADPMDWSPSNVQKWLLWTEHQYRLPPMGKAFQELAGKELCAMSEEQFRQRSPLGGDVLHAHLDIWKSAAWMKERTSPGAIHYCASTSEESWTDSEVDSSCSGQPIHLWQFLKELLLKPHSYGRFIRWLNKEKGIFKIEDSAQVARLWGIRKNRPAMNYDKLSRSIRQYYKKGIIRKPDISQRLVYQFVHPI
# How it was run: as §1
# ETV7 = target: T5, ETV7 (Homo sapiens, UniProt Q9Y603 1-341)
# T5 sequence: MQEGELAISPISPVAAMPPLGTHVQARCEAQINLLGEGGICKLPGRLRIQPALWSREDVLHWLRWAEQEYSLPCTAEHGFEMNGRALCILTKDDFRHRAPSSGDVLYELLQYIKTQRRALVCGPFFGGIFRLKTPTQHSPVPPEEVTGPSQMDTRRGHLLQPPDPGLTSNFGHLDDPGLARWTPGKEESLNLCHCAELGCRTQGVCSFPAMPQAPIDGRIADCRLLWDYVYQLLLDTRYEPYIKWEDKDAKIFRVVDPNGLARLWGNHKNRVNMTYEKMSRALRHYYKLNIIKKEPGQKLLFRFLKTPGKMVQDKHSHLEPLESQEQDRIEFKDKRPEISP
# How it was run: as §1
# ELF5 = target: T6, ELF5 (Homo sapiens, UniProt Q9UKW6-2 1-255)
# T6 sequence: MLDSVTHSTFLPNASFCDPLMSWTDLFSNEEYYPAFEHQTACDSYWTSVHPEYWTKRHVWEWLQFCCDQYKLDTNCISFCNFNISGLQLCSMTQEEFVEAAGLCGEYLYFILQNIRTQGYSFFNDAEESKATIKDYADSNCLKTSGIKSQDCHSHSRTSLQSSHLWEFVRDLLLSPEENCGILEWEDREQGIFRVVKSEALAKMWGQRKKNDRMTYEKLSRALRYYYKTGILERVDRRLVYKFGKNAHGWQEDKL
# How it was run: as §1
# ETV3 = target: T7, ETV3 (Homo sapiens, UniProt P41162-2 1-143)
# T7 sequence: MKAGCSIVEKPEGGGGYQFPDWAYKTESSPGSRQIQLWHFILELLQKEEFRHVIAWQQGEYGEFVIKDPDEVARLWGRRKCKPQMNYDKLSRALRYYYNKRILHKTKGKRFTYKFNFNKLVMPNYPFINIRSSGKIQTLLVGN
# How it was run: as §1
# ETV6 = ETV6 (Homo sapiens, UniProt P41212 1-452)
# How it was run: as §1
# Sequence of ETV1 (P50549 whole entry, the tested form may be a part): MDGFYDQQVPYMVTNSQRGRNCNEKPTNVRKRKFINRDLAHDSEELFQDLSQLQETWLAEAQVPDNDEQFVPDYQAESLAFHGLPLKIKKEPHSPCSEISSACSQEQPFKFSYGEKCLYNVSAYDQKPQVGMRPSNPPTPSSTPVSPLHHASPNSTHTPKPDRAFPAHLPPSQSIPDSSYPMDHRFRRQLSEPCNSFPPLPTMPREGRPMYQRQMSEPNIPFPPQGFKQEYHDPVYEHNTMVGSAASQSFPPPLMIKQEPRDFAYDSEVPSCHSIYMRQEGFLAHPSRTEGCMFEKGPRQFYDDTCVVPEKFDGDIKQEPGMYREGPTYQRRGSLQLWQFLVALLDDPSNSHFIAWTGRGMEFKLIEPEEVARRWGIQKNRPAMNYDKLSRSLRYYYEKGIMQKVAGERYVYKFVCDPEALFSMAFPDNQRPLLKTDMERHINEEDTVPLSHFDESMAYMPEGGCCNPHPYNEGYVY
# Sequence of ETV6 (P41212 whole entry): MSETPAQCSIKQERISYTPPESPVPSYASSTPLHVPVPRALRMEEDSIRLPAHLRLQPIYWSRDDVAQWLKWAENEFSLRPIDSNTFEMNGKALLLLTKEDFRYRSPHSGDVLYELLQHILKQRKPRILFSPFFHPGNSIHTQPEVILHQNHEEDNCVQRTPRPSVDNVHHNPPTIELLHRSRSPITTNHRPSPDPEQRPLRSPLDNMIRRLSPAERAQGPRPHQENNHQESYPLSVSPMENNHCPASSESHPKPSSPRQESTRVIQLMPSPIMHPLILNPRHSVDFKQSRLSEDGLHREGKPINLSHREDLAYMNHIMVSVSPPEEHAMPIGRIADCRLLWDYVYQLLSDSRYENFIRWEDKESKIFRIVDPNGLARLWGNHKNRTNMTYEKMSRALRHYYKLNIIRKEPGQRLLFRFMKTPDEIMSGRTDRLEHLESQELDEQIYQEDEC
sequence,measurement,setting,value
TCCTTT,binding signal,ETV1,"1.68 fold enrichment (6-mer frequency, TF over GST control)"
same,binding signal,ERF,"1.62 fold enrichment (6-mer frequency, TF over GST control)"
same,binding signal,ETV3L,"1.85 fold enrichment (6-mer frequency, TF over GST control)"
same,binding signal,ETS2,"1.67 fold enrichment (6-mer frequency, TF over GST control)"
same,binding signal,SPDEF,"1.76 fold enrichment (6-mer frequency, TF over GST control)"
same,binding signal,ETV7,"1.59 fold enrichment (6-mer frequency, TF over GST control)"
same,binding signal,ELF5,"2 fold enrichment (6-mer frequency, TF over GST control)"
same,binding signal,ETV3,"1.78 fold enrichment (6-mer frequency, TF over GST control)"
same,binding signal,ETV6,"1.76 fold enrichment (6-mer frequency, TF over GST control)"
